This is an account of results in ChEMBL document CHEMBL3988442, “University of Dundee, Small-Polar-MMV Screening Library” (2021).

About 13,000 (27%) of roughly 48,000 compounds showed an effect of 50% or more. The list shows a part of the results.

The subject of this test is Wolbachia pipientis. The experiment in a line: Anti-Wolbachia Cell-Based Screen. The class given is functional. Also on record: scale not given: in the data most compounds retested in dose-response had high values. As to conditions: 5 µM.
For `O=C(CN1CCCC(Cn2cncn2)C1)NCCOc1ccccc1` (centres undefined), the “Percent Effect” value amounted to -8.945%.
Next, `Cc1nc(CN2CCN(C(=O)c3ccn(C)c(=O)c3)CC2)cs1`: 11.68%.
On to `CCC(NC(=O)c1ccco1)c1nc(C(F)(F)F)cs1` (centres undefined), for which the “Percent Effect” value is -6.981%.
With `CCCS(=O)(=O)Nc1ccc2c(c1)OCC(C)(C)C(=O)N2C`, the “Percent Effect” value came out at -9.167%.
Next, `CCc1nc(CCNC(=O)NC2CC2)sc1C`: 2.732%.
Next, `CC(C)N1c2sc(-c3ccccc3)nc2CC1C(=O)NC1CCCC1` (centres undefined): 22.35%.
Then `CCOc1ccccc1C(=O)N1CCCC1c1ncc2c(n1)CCNC2.Cl` (centres undefined), with 7.885%; and `O=C(CNC(=O)Nc1cccc(Cl)c1SC(F)F)NC1CC1`, with -13.14%.
On to `Cc1nonc1CN(C)Cc1cnn(-c2ccc(F)cc2)c1`, for which the “Percent Effect” value is 116.4%.
Next, `CC(=O)NCC(=O)N1CCc2c(CN(C)C)nn(C(C)C)c2C1`: -2.95%; `O=C(NCc1cc[nH]n1)N1CCCCC(N2CCCC2)C1` (centres undefined): 0.854%.
Then `FC(F)(F)Oc1ccc(-c2noc([C@@H]3Cc4nc[nH]c4CN3)n2)cc1`, with -8.285%.
As to `O=C(CCCc1ccccn1)N1CCC(n2cccc2)CC1`, the “Percent Effect” value was 17.05%.
As to `c1ccc(COCCN2CCc3[nH]cnc3C2c2ccoc2)cc1` (centres undefined), the “Percent Effect” value is reported as 3.153%.
Then `CC(=O)Nc1nc(CN2CCn3c(C)nnc3C2)cs1`, with 106.6%; and `CCn1ncc2c1CN(C(=O)c1ccc3c(c1)OCO3)CC2COC` (centres undefined), with 10.24%.
With `CN(C)S(=O)(=O)CCCOc1cccc(-n2ccnc2)c1`, the “Percent Effect” value is given as -3.335%.
Then `Cc1cc(CN2CCc3c(CNc4ncccn4)cncc3C2)oc1C.Cl.Cl`, with 20.89%.
Then `C/N=C1/c2cc3cc(OC)ccc3n2CCN1Cc1ccccc1.Cl`, with 86.74%; and `Cc1ccc(C(=O)N2CCn3cc(CN(C)Cc4ccco4)nc3C2)o1.O=C(O)C(F)(F)F`, with -7.52%; and `CC(C)CNC(=O)c1ccc(NC(=O)NC(C)C)cc1Cl`, with -2.856%.
Then `CN(C)Cc1cn2c(n1)CN(C1CCOC1)CC2` (centres undefined), with 93.96%.
For the compound `CS(=O)(=O)NCCCNCc1cc(F)ccc1Br`, the “Percent Effect” value is 85.45%.
Next, `CCN(CC)C(=O)CNC(=O)c1c[nH]c2ccc(OC)cc12`: -4.616%; `Cc1noc([C@@H]2CCCN2C(=O)C2CCN(C(=O)C3CCC3)CC2)n1`: -13.41%.
Then `Cc1nn(C)c(Oc2ccccc2)c1CNC1CCOc2ccccc21` (centres undefined), with 17.34%; and `Cc1cc(C(=O)NCC2CCS(=O)(=O)C2)ccc1NC(=O)c1ccco1` (centres undefined), with 105.8%; and `O=C(CCc1nccs1)N1CCN(c2nccs2)CC1`, with 116.1%.
Then `O=C(O)C(F)(F)F.O=C(O)C(F)(F)F.c1ccc(OCc2n[nH]c3c2CN(Cc2cccs2)C3)nc1`, with -9.854%; and `Cc1nc(C2CCCN(C(=O)c3ccc(OCC4CC4)cc3)C2)no1` (centres undefined), with -3.23%.
Consider `Cn1cc(C(=O)N2CCCC(Cc3cccc4ncccc34)C2)cn1` (centres undefined), for which the “Percent Effect” value was 153.9%.
Next, `O=C(NC1CC(=O)N(C2CC2)C1)c1ccc(Cl)s1` (centres undefined): -7.498%; `Cc1nc(C(=O)N(C)CC(F)(F)C(F)(F)F)c2ccccn12`: 6.68%.
With `COc1ccccc1C1Cn2ccnc2CN1Cc1c[nH]nc1C` (centres undefined), the “Percent Effect” value amounted to 158.2%.
With `COCC(=O)N1CCN(Cc2cccnc2)c2ncccc2C1.O=C(O)C(F)(F)F.O=C(O)C(F)(F)F`, the “Percent Effect” value is reported as 107.3%.
Then `Cc1ccccc1-c1cc(C(=O)NCCN2CCCS2(=O)=O)[nH]n1`, with -0.2577%; and `COC(=O)c1ccc(C(=O)NCc2ccc(Br)cc2)cn1`, with 0.8592%; and `Cc1nc(CN2CCCC(CCc3ccccc3C(F)(F)F)C2)co1` (centres undefined), with 3.253%.
Next, `COCCc1noc(CN2CCCC(Cn3cncn3)C2)n1` (centres undefined): 89.51%.
Then `CC(=O)N1CCC(CCNC(C)c2cc(F)cc(F)c2)CC1` (centres undefined), with -11.21%; and `COc1c(C2CCCN2C(=O)c2ccoc2)c(C)nn1C` (centres undefined), with 3.459%; and `Cc1cnn(CC2CCCCN2Cc2noc(C3CC3)n2)c1` (centres undefined), with 11.5%.
`CNS(=O)(=O)Cc1ccccc1CNc1ccc(C#N)cn1`: the “Percent Effect” value stood at 4.345%.
Next, `CN(C)Cc1nc2c(o1)CN(C(=O)c1ccncc1F)C2`: -6.758%.
Next, `CCc1ccccc1OC1CN(CC2CCOC2)C1` (centres undefined): 1.155%; `Cc1ccc(-c2nc(CNC3CCc4ncnn4C3)no2)cc1` (centres undefined): 118.2%.
Next, `CC(C)NC(=O)NCc1nnc2n1C(C(=O)N(C)C)CC2` (centres undefined): 107%.
Consider `CCCc1nc(CN(C)CC2CCN(CCO)CC2)no1`, for which the “Percent Effect” value is recorded as -5.007%.
Then `O=C1CCC2(CCNCC2)CN1CCCNc1cccnc1`, with -8.003%; and `Cc1cccc2sc(NC(=O)CN3CCCC(O)(CO)C3)nc12` (centres undefined), with -1.543%; and `Cc1ccc(CC(=O)N2CCCC(c3n[nH]c4nccnc34)C2)cc1` (centres undefined), with 102%.
Then `Cc1n[nH]c(C)c1CNCC(O)c1cccc(Cl)c1.Cl` (centres undefined), with 7.117%; and `Cc1ccsc1[C@@H]1CCN(C(=O)c2cc3ccccc3[nH]2)C[C@H]1O`, with -6.106%.
Regarding `CCCN1CCC(c2nc3ccc(NCc4cccnc4)cn3n2)CC1.O=C(O)C(F)(F)F.O=C(O)C(F)(F)F.O=C(O)C(F)(F)F`, the “Percent Effect” value is reported as -17.81%.
